Among the data in PubChem BioAssay (EPA / NIEHS) are outcome and AC50 values, retold here.

Records with an inconclusive call do not appear. Where a structure was tested more than once in an assay, its records may differ in their call. The source made the active and inactive calls. The calls were made as follows, unless noted: active = hit-call score of the fitted dose curve at least 0.9, where 1 is the maximum; inactive = score below 0.9.

A short description of experiment [1]: ATG_AP_1_CIS: Attagene CIS-FACTORIAL HepG2 Assay for human Activator Protein 1 (AP-1) (AID 2282931). The note with it: HepG2 Attagene cis-factorial AP-1 reporter mRNA; actives raise or lower the signal. The method, boiled down: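 Transient MRTU transfection of HepG2 → 24 h chemical treatment → RNA isolation, RT-PCR, 6-FAM labelling, HpaI digest → capillary electrophoresis. Fit: bidirectional, DMSO negative control.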

Experiment [2] can be described thus: ATG_M_61_CIS: Attagene CIS-FACTORIAL HepG2 Assay for M61 Transcription Factor (Internal Marker) (AID 2282937). The note with it: HepG2 Attagene CIS-FACTORIAL M61 internal marker reporter; actives raise or lower the signal. The method, boiled down: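 Human liver HepG2, transient MRTU transfection (cis promoter elements), 24 h compound. Total RNA → oligo(dT) RT → PCR → FAM label → HpaI → CE. Internal background marker; bidirectional fitting, DMSO = baseline.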

Experiment [3] in a line: ATG_GRE_CIS: Attagene CIS-FACTORIAL HepG2 Assay for human Glucocorticoid Response Elements (GRE) (AID 2282947). The note with it: HepG2 GRE cis-reporter, Attagene multiplex mRNA; actives raise or lower the signal. An outline of the steps: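 Assay uses human hepatoma HepG2 cells transfected with cis-promoter reporter units, exposed 24 h. mRNA from reporters detected by RT-PCR plus capillary electrophoresis; DMSO serves as negative control and baseline.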

Experiment [4] is described as follows: ATG_M_32_CIS: Attagene CIS-FACTORIAL HepG2 Assay for M32 Transcription Factor (Internal Marker) (AID 2282949).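 Also: background control marker of the multiplexed CIS panel rather than a real target.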 Conditions: HepG2 Attagene cis-factorial M32 reporter, mRNA; actives raise or lower the signal. An outline of the steps:
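Following 24 h chemical exposure of HepG2 cells transiently expressing cis-promoter reporter constructs, reporter transcript levels were determined by RT-PCR with fluorescent labelling and capillary electrophoresis, then fitted bidirectionally against DMSO.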

For experiment [5], the target named is Hypoxia-inducible factor 1-alpha (Homo sapiens) (UniProt Q16665). Put plainly: ATG_HIF1a_CIS: Attagene CIS-FACTORIAL HepG2 Assay for human Hypoxia Inducible Factor 1 (HIF1A) (AID 2282951). Conditions: HepG2 Attagene cis-factorial HIF1a reporter transcription; actives raise or lower the signal. An outline of the steps:
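Transient MRTU transfection of human HepG2 liver cells, 24 h compound treatment, then total RNA isolation, oligo(dT) reverse transcription, PCR amplification, fluorescent labelling and capillary electrophoresis of reporter fragments. Gain or loss relative to DMSO.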

Experiment [6] concerns the target Signal transducer and activator of transcription 3 (Homo sapiens) (UniProt P40763). Put plainly: ATG_STAT3_CIS: Attagene CIS-FACTORIAL HepG2 Assay for human Signal Transducer and Activator of Transcription 3 (STAT3) (AID 2282963). Conditions: HepG2, Attagene cis-factorial STAT3 reporter transcription; actives raise or lower the signal. The method, boiled down:
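After a 24 h compound incubation, total RNA from MRTU-transfected HepG2 cells was converted to cDNA and reporter sequences PCR-amplified, labelled and profiled by capillary electrophoresis. Gain and loss of signal were referenced to DMSO.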

The target in experiment [7] is human Peroxisome Proliferator-activated Receptor alpha (PPARa), PPARA (gene 5465) (UniProt Q07869). Put plainly: ATG_PPARa_TRANS: Attagene TRANS-FACTORIAL HepG2 Assay for human Peroxisome Proliferator-activated Receptor alpha (PPARa) (AID 2283001; active = hit-call score of the fitted dose curve at least 0.9, where 1 is the maximum;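 as to AC50: potency for gain of reporter signal over DMSO so agonist or activator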). The method, boiled down:
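Reporter transcripts from GAL4-UAS units in transfected HepG2 were quantified 24 h after dosing. Detection used reverse transcription, PCR, fluorescent primer extension and capillary electrophoresis, with DMSO as baseline.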

For experiment [8], the target named is Retinoic acid receptor RXR-alpha (Homo sapiens) (UniProt P19793). Put plainly: ATG_RXRa_TRANS: Attagene TRANS-FACTORIAL HepG2 Assay for human Retinoid X Receptor alpha (RXRa) (AID 2283012; active = hit-call score of the fitted dose curve at least 0.9, where 1 is the maximum). An outline of the steps:
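Cells (HepG2) carried transiently transfected GAL4-responsive reporter units. Following a 24 h chemical incubation, reporter mRNA induction was read via RT-PCR fragment analysis; DMSO served as negative control and baseline.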

Experiment [9] addresses human Retinoid X Receptor beta (RXRb), RXRB (gene 6257) (UniProt P28702). Put plainly: ATG_RXRb_TRANS: Attagene TRANS-FACTORIAL HepG2 Assay for human Retinoid X Receptor beta (RXRb) (AID 2283013; active = hit-call score of the fitted dose curve at least 0.9, where 1 is the maximum). The method, boiled down: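 Multiplexed TRANS reporter assay in HepG2; 24 h dosing; reporter mRNA by RT-PCR/CE fluorescence; gain-of-signal relative to DMSO.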
Experiment [10] in a line: ATG_PBREM_CIS: Attagene CIS-FACTORIAL HepG2 Assay for human Phenobarbital-responsive Enhancer Module (PBREM) (AID 2282955). The note with it: HepG2 PBREM cis-reporter, Attagene multiplexed transcription; actives raise or lower the signal. An outline of the steps:
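Endogenous transcription factors in human liver HepG2 cells drive a PBREM cis-element reporter, whose transcript level after 24 h treatment is quantified by RT-PCR with capillary electrophoresis; activity fitted in both directions against DMSO.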

For experiment [11], the target named is Oxysterols receptor LXR-beta (Homo sapiens) (UniProt P55055). Put plainly: ATG_LXRb_TRANS: Attagene TRANS-FACTORIAL HepG2 Assay for human Liver X Receptor beta (LXRb) (AID 2282981; active = hit-call score of the fitted dose curve at least 0.9, where 1 is the maximum). The note with it: HepG2 Attagene TRANS GAL4-LXRb reporter, mRNA. The method, boiled down: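 Cells: HepG2, transiently transfected with GAL4-UAS reporter units plus LXRb-Gal4 fusion. Treatment: 24 h. Detection: reporter mRNA by RT-PCR, 6-FAM labelling, HpaI digestion, capillary electrophoresis.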
Chain of Oxysterols receptor LXR-beta (Homo sapiens) (P55055 whole entry, looked up, the tested form may be a part): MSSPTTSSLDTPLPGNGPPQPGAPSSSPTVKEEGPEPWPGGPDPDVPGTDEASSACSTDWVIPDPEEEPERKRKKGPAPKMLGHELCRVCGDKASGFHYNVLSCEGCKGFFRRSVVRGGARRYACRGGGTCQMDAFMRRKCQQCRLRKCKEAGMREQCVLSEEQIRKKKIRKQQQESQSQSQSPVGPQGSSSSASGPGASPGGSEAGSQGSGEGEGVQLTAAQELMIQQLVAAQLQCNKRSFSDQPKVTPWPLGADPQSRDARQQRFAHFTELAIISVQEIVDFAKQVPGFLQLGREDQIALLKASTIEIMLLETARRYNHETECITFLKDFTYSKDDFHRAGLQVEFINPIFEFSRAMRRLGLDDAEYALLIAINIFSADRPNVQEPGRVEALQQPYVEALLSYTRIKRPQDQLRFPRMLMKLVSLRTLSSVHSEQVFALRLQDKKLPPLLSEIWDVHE

Experiment [12] addresses human Peroxisome Proliferator-activated Receptor delta (PPARd), PPARD (gene 5467) (UniProt Q03181). Put plainly: ATG_PPARd_TRANS: Attagene TRANS-FACTORIAL HepG2 Assay for human Peroxisome Proliferator-activated Receptor delta (PPARd) (AID 2283002; active = hit-call score of the fitted dose curve at least 0.9, where 1 is the maximum). An outline of the steps:
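Cell-based TRANS reporter: HepG2, transient MRTU transfection, 24 h exposure. Readout = reporter mRNA (RT-PCR/CE, 6-FAM). Gain-of-signal fit vs DMSO control.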

Experiment [13] addresses Cellular tumor antigen p53 (Homo sapiens) (UniProt P04637). Put plainly: TOX21_p53_BLA_p4_ratio: Tox21 HCT-116 p53 Agonism Beta-lactamase Assay, Ratio, Phase 4 (AID 2283601; active = hit-call score of the fitted dose curve at least 0.9, where 1 is the maximum). The method, boiled down:
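Signal is the blue/green (460nm/530nm) ratio of cleaved versus uncleaved CCF4-AM substrate, read after 2 h substrate loading. Cells were HCT116 carrying the p53-responsive beta-lactamase reporter, dosed 16 h at 37C, 5% CO2; CellTiter-Glo measured in parallel.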

Experiment [14] in a line: ATG_ISRE_CIS: Attagene CIS-FACTORIAL HepG2 Assay for human Interferon Regulatory Factor 1 (IRF1) binding to an Interferon-Stimulated Response Element (ISRE) (AID 2282948). Conditions: HepG2 ISRE cis-reporter (Attagene), mRNA transcription readout; actives raise or lower the signal. An outline of the steps: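 Transfected HepG2 (multiple reporter transcription units, cis elements) dosed 24 h. RNA → oligo(dT) RT → PCR → 6-FAM primer extension → HpaI → CE. DMSO = negative control/baseline.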

A short description of experiment [15]: ATG_TA_CIS: Attagene CIS-FACTORIAL HepG2 Assay for human TA Basal Promoter (AID 2282964). The note with it: HepG2 Attagene CIS-factorial TA basal promoter reporter; actives raise or lower the signal. The method, boiled down: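 Background internal-marker endpoint from a 52-component HepG2 cis-reporter panel. Cells treated 24 h; reporter transcripts quantified via RT-PCR and CE fluorescence against DMSO baseline.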

Experiment [16] in a line: ATG_M_06_TRANS: Attagene TRANS-FACTORIAL HepG2 Assay for M06 Transcription Factor (Internal Marker) (AID 2282983; active = hit-call score of the fitted dose curve at least 0.9, where 1 is the maximum). Conditions: HepG2 Attagene TRANS M06 internal marker reporter. An outline of the steps: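 HepG2 cells transiently transfected with multiplexed GAL4-UAS reporter transcription units; after 24 h compound exposure, reporter mRNA measured by RT-PCR, FAM-labelled primer extension, HpaI digestion and capillary electrophoresis. Gain-of-signal fitted versus DMSO baseline; background control readout.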

Experiment [17] is described as follows: TOX21_p53_BLA_p2_viability: Viability Assessment in the Tox21 HCT-116 p53 Agonism Beta-lactamase Assay, Phase 2 (AID 2283591; active = hit-call score of the fitted dose curve at least 0.9, where 1 is the maximum;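 also: compound exposure lasted 16 h at 37 °C; actives lower the ATP signal meaning cytotoxicity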). An outline of the steps: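 Cytotoxicity readout: CellTiter-Glo ATP luminescence, 30 min at room temperature, after the beta-lactamase read. Cells were HCT116 exposed 16 h at 37C to compounds pin-transferred at 217-fold dilution from DMSO stocks.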

Experiment [18] addresses Cellular tumor antigen p53 (Homo sapiens) (UniProt P04637). Put plainly: TOX21_p53_BLA_p3_ratio: Tox21 HCT-116 p53 Agonism Beta-lactamase Assay, Ratio, Phase 3 (AID 2283596; active = hit-call score of the fitted dose curve at least 0.9, where 1 is the maximum). The method, boiled down: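 HCT116 p53-bla cells (4000/well) given compound in DMSO (217-fold dilution) after 5 h, incubated 16 h at 37C. CCF4-AM substrate 2 h at room temperature; 460/530 nm emission ratio, gain fitted against DMSO.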

The target is the same in experiment [19]. Put plainly: TOX21_p53_BLA_p5_ratio: Tox21 HCT-116 p53 Agonism Beta-lactamase Assay, Ratio, Phase 5 (AID 2283599; active = hit-call score of the fitted dose curve at least 0.9, where 1 is the maximum). An outline of the steps:
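Beta-lactamase reporter ratio (blue 460 nm over green 530 nm, 405 nm excitation) after 2 h CCF4-AM loading, in HCT-116 cells exposed 16 h at 37 C to compounds pinned at 217-fold dilution. Increases relative to DMSO baseline scored.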

Experiment [20] can be described thus: ATG_NF_kB_CIS: Attagene CIS-FACTORIAL HepG2 Assay for human Nuclear Factor Kappa B (NF-kB) (AID 2282991). The note with it: HepG2 Attagene cis-factorial NF-kB reporter mRNA; actives raise or lower the signal. The method, boiled down:
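Transient MRTU transfection of human HepG2 liver cells → 24 h chemical exposure → total RNA, oligo(dT) RT → PCR, 6-FAM primer extension, HpaI digest 2 h 37 C → CE fragment analysis. Bidirectional fitting, DMSO negative control.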

Chain of human Retinoid X Receptor beta (RXRb), RXRB (gene 6257) (P28702 whole entry, looked up): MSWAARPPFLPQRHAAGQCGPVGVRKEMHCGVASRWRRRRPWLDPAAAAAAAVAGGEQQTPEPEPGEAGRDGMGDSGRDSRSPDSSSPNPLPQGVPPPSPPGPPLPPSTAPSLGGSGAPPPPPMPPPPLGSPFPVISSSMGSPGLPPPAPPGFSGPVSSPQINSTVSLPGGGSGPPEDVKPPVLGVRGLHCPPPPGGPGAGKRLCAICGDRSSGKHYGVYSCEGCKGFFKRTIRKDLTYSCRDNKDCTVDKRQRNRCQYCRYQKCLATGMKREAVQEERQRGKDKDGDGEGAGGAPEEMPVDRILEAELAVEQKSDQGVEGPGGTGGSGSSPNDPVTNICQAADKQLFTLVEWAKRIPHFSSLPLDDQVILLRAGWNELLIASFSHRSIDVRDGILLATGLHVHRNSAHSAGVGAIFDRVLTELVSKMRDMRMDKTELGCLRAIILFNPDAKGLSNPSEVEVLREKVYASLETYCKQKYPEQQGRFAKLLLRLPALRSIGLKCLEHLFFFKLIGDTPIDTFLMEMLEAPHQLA
Chain of Retinoic acid receptor RXR-alpha (Homo sapiens) (P19793 whole entry, looked up, the tested form may be a part): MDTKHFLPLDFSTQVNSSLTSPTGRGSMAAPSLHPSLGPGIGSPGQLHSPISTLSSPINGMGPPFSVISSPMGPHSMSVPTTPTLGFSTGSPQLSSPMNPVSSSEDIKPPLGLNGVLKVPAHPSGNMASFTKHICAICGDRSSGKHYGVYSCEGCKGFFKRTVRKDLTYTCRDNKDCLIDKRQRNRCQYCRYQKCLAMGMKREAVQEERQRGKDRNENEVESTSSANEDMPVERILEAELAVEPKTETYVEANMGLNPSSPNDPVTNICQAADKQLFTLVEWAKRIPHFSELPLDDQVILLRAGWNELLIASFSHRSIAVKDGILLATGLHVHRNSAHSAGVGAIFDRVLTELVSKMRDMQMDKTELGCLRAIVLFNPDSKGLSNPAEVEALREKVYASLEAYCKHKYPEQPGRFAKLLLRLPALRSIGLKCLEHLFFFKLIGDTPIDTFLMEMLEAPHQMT
Chain of Hypoxia-inducible factor 1-alpha (Homo sapiens) (Q16665 whole entry, looked up, the tested form may be a part): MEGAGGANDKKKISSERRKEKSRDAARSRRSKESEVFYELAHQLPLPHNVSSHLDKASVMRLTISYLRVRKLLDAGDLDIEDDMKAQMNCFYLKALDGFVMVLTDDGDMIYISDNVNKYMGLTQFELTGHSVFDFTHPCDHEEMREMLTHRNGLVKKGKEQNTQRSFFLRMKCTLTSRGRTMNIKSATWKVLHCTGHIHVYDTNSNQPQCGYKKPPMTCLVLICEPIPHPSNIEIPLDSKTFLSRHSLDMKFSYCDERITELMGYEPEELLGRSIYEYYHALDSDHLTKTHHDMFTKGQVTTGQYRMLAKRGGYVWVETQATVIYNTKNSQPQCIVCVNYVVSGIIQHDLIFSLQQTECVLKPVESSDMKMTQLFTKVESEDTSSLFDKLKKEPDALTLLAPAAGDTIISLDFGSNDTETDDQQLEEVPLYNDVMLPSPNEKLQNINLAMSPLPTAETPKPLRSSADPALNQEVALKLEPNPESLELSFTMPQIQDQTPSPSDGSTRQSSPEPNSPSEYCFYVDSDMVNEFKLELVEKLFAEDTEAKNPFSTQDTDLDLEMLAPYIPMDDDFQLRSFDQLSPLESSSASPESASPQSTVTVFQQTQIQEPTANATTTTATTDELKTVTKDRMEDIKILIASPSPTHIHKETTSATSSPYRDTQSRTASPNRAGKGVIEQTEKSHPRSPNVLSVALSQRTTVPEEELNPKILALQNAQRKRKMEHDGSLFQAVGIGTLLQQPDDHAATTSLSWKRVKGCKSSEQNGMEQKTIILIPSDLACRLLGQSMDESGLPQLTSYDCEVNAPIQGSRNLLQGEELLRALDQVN
Chain of Cellular tumor antigen p53 (Homo sapiens) (P04637 whole entry, looked up): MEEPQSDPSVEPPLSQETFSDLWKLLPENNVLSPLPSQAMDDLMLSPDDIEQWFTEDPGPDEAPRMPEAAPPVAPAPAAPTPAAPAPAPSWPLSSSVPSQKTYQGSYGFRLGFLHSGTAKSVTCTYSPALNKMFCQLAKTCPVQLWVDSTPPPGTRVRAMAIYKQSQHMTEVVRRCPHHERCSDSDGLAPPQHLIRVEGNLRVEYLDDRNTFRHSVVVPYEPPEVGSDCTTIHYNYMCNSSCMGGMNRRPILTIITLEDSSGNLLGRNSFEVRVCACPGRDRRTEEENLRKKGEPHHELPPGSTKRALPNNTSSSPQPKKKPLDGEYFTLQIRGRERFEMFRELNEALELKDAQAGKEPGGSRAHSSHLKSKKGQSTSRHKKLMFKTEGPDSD
Chain of Signal transducer and activator of transcription 3 (Homo sapiens) (P40763 whole entry, looked up): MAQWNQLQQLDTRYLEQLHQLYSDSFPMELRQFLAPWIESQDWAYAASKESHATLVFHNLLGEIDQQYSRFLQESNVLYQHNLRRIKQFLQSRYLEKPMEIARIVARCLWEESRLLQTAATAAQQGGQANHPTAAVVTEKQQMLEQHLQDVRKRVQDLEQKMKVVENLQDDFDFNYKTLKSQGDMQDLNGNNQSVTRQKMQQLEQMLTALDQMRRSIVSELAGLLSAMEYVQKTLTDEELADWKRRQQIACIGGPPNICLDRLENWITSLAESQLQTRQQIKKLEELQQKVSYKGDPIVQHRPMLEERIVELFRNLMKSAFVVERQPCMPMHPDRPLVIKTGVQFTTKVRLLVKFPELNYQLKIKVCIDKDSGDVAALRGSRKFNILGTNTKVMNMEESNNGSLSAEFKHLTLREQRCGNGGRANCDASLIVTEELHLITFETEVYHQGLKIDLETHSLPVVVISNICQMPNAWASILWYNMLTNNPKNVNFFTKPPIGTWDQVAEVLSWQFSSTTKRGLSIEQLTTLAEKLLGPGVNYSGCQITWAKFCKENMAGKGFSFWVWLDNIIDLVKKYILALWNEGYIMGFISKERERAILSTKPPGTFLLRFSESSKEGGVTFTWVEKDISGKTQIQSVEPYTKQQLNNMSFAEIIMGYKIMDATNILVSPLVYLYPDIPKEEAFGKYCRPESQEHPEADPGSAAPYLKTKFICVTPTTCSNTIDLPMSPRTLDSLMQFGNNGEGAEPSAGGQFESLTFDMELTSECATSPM
Chain of human Peroxisome Proliferator-activated Receptor alpha (PPARa), PPARA (gene 5465) (Q07869 whole entry, looked up, the tested form may be a part): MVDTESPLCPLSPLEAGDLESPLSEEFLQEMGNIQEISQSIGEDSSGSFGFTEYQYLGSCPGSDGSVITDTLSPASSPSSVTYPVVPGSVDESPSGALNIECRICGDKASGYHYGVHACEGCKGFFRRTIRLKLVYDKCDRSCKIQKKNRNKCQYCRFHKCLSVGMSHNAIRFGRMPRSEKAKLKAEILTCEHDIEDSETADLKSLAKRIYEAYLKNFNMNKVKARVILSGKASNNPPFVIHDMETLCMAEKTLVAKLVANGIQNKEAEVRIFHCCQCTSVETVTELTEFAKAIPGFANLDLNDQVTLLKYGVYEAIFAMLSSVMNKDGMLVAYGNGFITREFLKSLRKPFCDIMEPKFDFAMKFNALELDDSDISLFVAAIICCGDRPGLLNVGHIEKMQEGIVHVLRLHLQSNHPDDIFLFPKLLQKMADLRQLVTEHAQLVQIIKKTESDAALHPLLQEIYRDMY
Chain of human Peroxisome Proliferator-activated Receptor delta (PPARd), PPARD (gene 5467) (Q03181 whole entry, looked up): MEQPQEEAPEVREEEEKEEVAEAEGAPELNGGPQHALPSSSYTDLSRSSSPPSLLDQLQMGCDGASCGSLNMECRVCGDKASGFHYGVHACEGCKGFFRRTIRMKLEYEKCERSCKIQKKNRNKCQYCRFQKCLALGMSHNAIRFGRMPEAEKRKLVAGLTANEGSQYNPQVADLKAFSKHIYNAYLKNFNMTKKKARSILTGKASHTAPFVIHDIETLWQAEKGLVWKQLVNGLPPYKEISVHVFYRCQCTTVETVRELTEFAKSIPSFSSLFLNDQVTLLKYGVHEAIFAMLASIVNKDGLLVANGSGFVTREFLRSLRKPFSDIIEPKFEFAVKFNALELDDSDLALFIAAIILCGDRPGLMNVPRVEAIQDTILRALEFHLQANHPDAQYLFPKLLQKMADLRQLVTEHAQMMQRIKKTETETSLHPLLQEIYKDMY

On to `O=C(O)CCl`, for which the molecule was classed as inactive in experiment [1], in experiment [2], in experiment [3], in experiment [4], in experiment [5] and in experiment [6]. Besides, the call in experiment [7], in experiment [8] and in experiment [9] was inactive.

Turning to `O=c1[nH]c(Cl)c(Cl)cc1Cl`, the molecule was classed as inactive in experiment [2], in experiment [4], in experiment [10], in experiment [11], in experiment [7] and in experiment [12]. For the same molecule, the molecule was classed as inactive in experiment [8], in [9] and in experiment [13]. Further, the half-maximal activity concentration (AC50) – broadly, the concentration at which the activity in the assay is half-maximal – in [5] is 59.5 µM (active).

For `CCC1CCC(=O)O1` (configuration not stated), the molecule was classed as inactive in experiment [2], in experiment [3], in [14], in experiment [6], in experiment [15] and in experiment [16]. Also, the molecule was called inactive in experiment [7], in experiment [12] and in experiment [9].

`N#CC(c1ccccc1)c1ccccc1`: the molecule was classed as inactive in [1], in experiment [2], in experiment [3], in experiment [5], in [10] and in [6]. The result in experiment [15], in [16], in [12], in experiment [8], in experiment [17] and in experiment [18] was inactive. For the same molecule, the result in experiment [19] and in experiment [13] was inactive. For the same molecule, the AC50 in experiment [9] was 49.1 µM (active).

Take `CC1(C)CC(=O)CC(C)(C)N1[O]`: the molecule was classed as inactive in experiment [2], in experiment [14], in [5], in experiment [10], in [15] and in experiment [11]. The molecule was called inactive in experiment [20], in [12], in experiment [17] and in experiment [13].

For the molecule `C[N+](=O)[O-]`, the molecule was called inactive in experiment [1], in [2], in [3], in [14], in experiment [4] and in experiment [15]. Also, the outcome in [11], in experiment [16], in experiment [20], in experiment [7], in [12] and in experiment [8] was inactive. For the same molecule, the call in experiment [17] and in [13] was inactive.

For the molecule `Nc1ccccc1C(=O)Oc1ccc2ccccc2c1`, the molecule was called inactive in experiment [1], in experiment [2], in experiment [3], in [14], in experiment [10] and in experiment [15]. The outcome in experiment [16], in experiment [9], in [18] and in [13] was inactive. Also, the values for the AC50 in [8], in experiment [17] and in experiment [19] were 152 µM (active), 85.3 µM (active) and 83.5 µM (active), respectively.

With `C[C@]12CC[C@H]3[C@@H](CC[C@@]45O[C@@H]4C(O)=C(C#N)C[C@]35C)[C@@H]1CC[C@@H]2O`, the result in experiment [2], in experiment [4], in experiment [10], in experiment [6], in experiment [15] and in experiment [11] was inactive. Also, the molecule was classed as inactive in experiment [16], in [12], in experiment [8], in experiment [17], in experiment [18] and in experiment [19]. For the same molecule, the AC50 in [14] is 100 µM (active); in [5], 64.5 µM (active); in experiment [20], 18.6 µM (active); in experiment [18], 67 µM (active); in experiment [19], 68.6 µM (active).

As for `CC(=O)/C=C/c1ccccc1`, the results for the AC50 in [1], in [14] and in experiment [7] were 86.4 µM (active), 100 µM (active) and 38.8 µM (active), respectively. For the same molecule, the result in experiment [2], in experiment [3], in experiment [5], in [10], in experiment [6] and in experiment [15] was inactive. In addition, the molecule was classed as inactive in [11], in experiment [16], in experiment [20], in experiment [12], in experiment [8] and in experiment [9].
